Screens: PubChem BioAssay, National Center for Advancing Translational Sciences (NCATS)
BAZ2B block: qHTS Assay for Inhibitors of BAZ2B; Bromodomain adjacent to zinc finger domain protein 2B (Homo sapiens), Q9UIF8; AlphaScreen BAZ2B-H3K14Ac peptide displacement; 4.4% of 360,000 active; Potency, µM (doses to about 114 µM), for the others: at the highest dose activity change, negative = inhibition, hits mostly inhibitors; further: on the % scale 0 is the no-effect control and ±100 the full control effect; nearly all actives have a fitted effect of over 60% in size
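BAZ2B 50 nM plus b-H3(5-23)K14Ac 50 nM, PBS pH 7.4/0.01% Tween-20, 30 min RT; compound added (max 110 uM), 30 min RT; streptavidin donor/Ni-chelate acceptor beads 10 ug/mL final, 20 min dark; AlphaScreen read.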
L3MBTL1 inh: qHTS Assay for the Inhibitors of L3MBTL1; Lethal(3)malignant brain tumor-like protein 1 (Homo sapiens), Q9Y468; AlphaScreen L3MBTL1–H3K9me1 peptide binding; Potency, µM (doses to about 57.1 µM), for inactives: at the highest dose activity, negative = inhibition, usual class: inhibitors; 0.66% of 230,000 active; AID 485360, 2010; further: on the % scale 0 is the no-effect control and ±100 the full control effect; nearly all actives have a fitted effect of over 60% in size
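First, the protein-peptide complex forms for 30 min at room temperature (L3MBTL1 50 nM, biotinylated H3K9me1 peptide 75 nM). Next, compounds are pin-transferred and incubated 30 min. Finally, AlphaScreen beads are added and read after 30 min.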
G9a inh: qHTS Assay for Inhibitors of Histone Lysine Methyltransferase G9a; Histone-lysine N-methyltransferase EHMT2 (Homo sapiens), Q96KQ7; G9a H3K9 monomethylation, AlphaScreen, 2 h; Potency, µM (series often up to 102 µM), without a hit: top-dose activity, negative = inhibition, most hits filed as inhibitors; 8.8% of 350,000 active; AID 504332, 2011; further: on the % scale 0 is the no-effect control and ±100 the full control effect; nearly all actives have a fitted effect of over 75% in size
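Chemiluminescent proximity detection of H3K9 monomethylation, read after 10 min bead incubation in the dark. Reaction: 20 nM G9a, 500 nM biotin-H3K9 peptide, 20 uM SAM cofactor, 2 h, room temperature, following 15 min enzyme-compound preincubation.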
JMJD2A Tudor: qHTS Assay for Inhibitors of JMJD2A-Tudor Domain. Lysine-specific demethylase 4A (Homo sapiens), O75164. AlphaScreen JMJD2A-Tudor / H3K4me3 peptide binding. Potency, µM (doses to about 114 µM), without a hit: top-dose activity change, negative = inhibition, hits mostly inhibitors. 4.4% of 390,000 active. AID 504339, 2011; further: on the % scale 0 is the no-effect control and ±100 the full control effect; nearly all actives have a fitted effect of over 50% in size
Sfp PPTase inh: qHTS Assay for Inhibitors of Bacillus subtilis Sfp phosphopantetheinyl transferase (PPTase) | Biochemical Sfp PPTase activity, qHTS | Potency, µM, inactives show largest response in the series, negative = inhibition, hits mostly inhibitors | 3.5% of 310,000 active | AID 1490, 2009;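 further: the enzyme is Sfp with the accession as filed and its product quenches rhodamine fluorescence; 0% = enzyme reaction without inhibitor and -100% = no enzyme wells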
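Step 1, compound plus 15 nM Sfp-PPTase, 15 min, room temperature. Step 2, add rhodamine-CoA (5 uM) and BHQ-2-YbbR (12.5 uM). Step 3, read 525/598 nm fluorescence at 0 and 30 min.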
HP1b binding inh: HTS for Inhibitors of HP1-beta Chromodomain Interactions with Methylated Histone Tails | Chromobox protein homolog 1 (Homo sapiens), P83916 | AlphaScreen HP1-beta / biotin-H3K9me3 peptide binding | Potency, µM (top dose mostly 114 µM), without a hit: top-dose activity change, negative = inhibition, usual class: inhibitors | 0.56% of 390,000 active | AID 540317, 2011; further: nearly all actives have a fitted effect of over 70% in size
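HP1-beta protein (50 nM final) preincubated 30 min at room temperature with biotinylated H3(1-18)K9me3 peptide (50 nM) in PBS pH 7.4, 0.01% Tween-20, then compound added for 30 min. AlphaScreen streptavidin donor/nickel chelate acceptor beads (10 ug/mL final), 30 min dark, luminescence read.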
* = called active by the depositor; ! = a repeat was not active; [ ] = remark or other dose. Most compounds without a hit are left out; they make up all but 12% or so of the library. The call rests on the fitted dose curve; in most records, active means well fitted curve in the direction sought with a large enough effect; inconclusive means small, poorly fitted or top-dose-only effect, or another doubt; inactive means no such curve, though single readings can be large; an effect the other way counts as inactive or inconclusive. Potency means the concentration at half of the fitted maximal effect.

For Cc1ccccc1N1C(=O)NC(=O)/C(=C\c2cnn(-c3ccccc3)c2)C1=O the results were BAZ2B block 5.7%, L3MBTL1 inh -16.9%, G9a inh inconclusive, JMJD2A Tudor -28.8%, Sfp PPTase inh 25.1µM* and HP1b binding inh 33.8%.
Screening O=C(NC(=S)N1C[C@H]2C[C@H](C1)c1cccc(=O)n1C2)c1ccc(Cl)cc1 returned BAZ2B block -7.4%, L3MBTL1 inh 1.5%, G9a inh inconclusive, JMJD2A Tudor inconclusive, Sfp PPTase inh -14.9% and HP1b binding inh 11.3%.
Cc1ccc(-c2nn(C)c(=O)c3ccccc23)cc1CNC(=O)/C=C/c1ccccc1 was read as BAZ2B block 12.4%, L3MBTL1 inh 31.9%, JMJD2A Tudor -16.1%, Sfp PPTase inh -10.5% and HP1b binding inh 15.6%.
Screening O=C1C(Cl)=C(N2CCOCC2)C(=O)N1c1ccccc1F returned BAZ2B block -26.7%, L3MBTL1 inh inconclusive, G9a inh 35.5µM*, JMJD2A Tudor -12.3%, Sfp PPTase inh 8.8% and HP1b binding inh 75.9%.
CCCCOc1ccc(CC2C(=O)N(C)C(=O)N(C)C2=O)cc1 was read as BAZ2B block 6.3%, L3MBTL1 inh inconclusive, G9a inh -44.4%[59 µM], JMJD2A Tudor -18.0%, Sfp PPTase inh inconclusive and HP1b binding inh 35.4%.
Screening CC(C)=CCCN1CCC(NC(=O)C(O)(c2ccccc2)C2CCCC2)CC1 (stereo unspecified) returned Sfp PPTase inh 5.1%.
`OCC(CBr)(CBr)CBr` gave BAZ2B block -0.4%, L3MBTL1 inh 8.6%, G9a inh 2.2%[0.501 µM], JMJD2A Tudor -17.2% and HP1b binding inh 27.5%.
`C=C1[C@@H]2C[C@]3(C(CC2=O)[C@]24C5C[C@H]3[C@H]2N(CC)C[C@]5(C)CC[C@@H]4O)[C@@H]1O` (stereo partly specified) gave Sfp PPTase inh 20.3%.
Screening Cc1cc(SCc2sc(-c3ccc(C(F)(F)F)c(F)c3)nc2C)ccc1OCC(=O)O returned Sfp PPTase inh -21.1%.
For Oc1ccc2c3c1OC1C(O)CC[C@]4(O)C(C2)N(CC2CCC2)CC[C@]314 (stereo partly specified) the results were G9a inh -48.7%[2.33 µM] and Sfp PPTase inh 20.0%.
Screening O=C(COc1ccccc1)N1CCN(C2CCCC2)CC1 returned BAZ2B block -105.9%, L3MBTL1 inh -5.4%, G9a inh 10µM*, JMJD2A Tudor 7.94µM*, Sfp PPTase inh -3.9% and HP1b binding inh -54.5%.
NC[C@@H]1O[C@H](O[C@H]2[C@@H](O)[C@H](O[C@@H]3[C@@H](O)[C@H](N)C[C@H](N)[C@H]3O[C@H]3O[C@H](CO)[C@@H](O)[C@H](O)[C@H]3N)O[C@@H]2CO)[C@H](N)[C@@H](O)[C@@H]1O was read as BAZ2B block 2.8%, G9a inh 9.1%[59 µM] and Sfp PPTase inh 22.2%.
`Cc1oc(-c2cccc(Cl)c2)nc1CN1CCC(C(=O)NCCCN2CCN(c3cccc(Cl)c3)CC2)CC1` gave BAZ2B block 28.2µM*, G9a inh inconclusive, JMJD2A Tudor 31.6µM* and HP1b binding inh -7.7%.
Screening C=C1CC[C@H](O)C/C1=C/C=C1\CCC[C@]2(C)[C@@H]([C@H](C)CCCC(C)C)CC[C@@H]12 returned G9a inh 15.8µM*! and Sfp PPTase inh 16.7%.
Screening COc1cc(C(=O)NC(=S)N2C[C@H]3C[C@H](C2)c2cccc(=O)n2C3)cc(OC)c1OC returned BAZ2B block inconclusive, L3MBTL1 inh 11.6%, G9a inh 25.1µM*, JMJD2A Tudor -8.8%, Sfp PPTase inh inconclusive and HP1b binding inh 18.6%.
For CCc1ccccc1N1C(=O)NC(=O)/C(=C\c2cc(C)n(C)c2C)C1=O the results were BAZ2B block -4.4%, L3MBTL1 inh -4.8%, G9a inh 9.1%[59 µM], JMJD2A Tudor -15.4%, Sfp PPTase inh 3.3% and HP1b binding inh inconclusive.
`CCn1c(O)c(/C=N/NC(=O)c2ccccc2)c(=O)n(CC)c1=S` gave BAZ2B block inconclusive, JMJD2A Tudor -24.5%, Sfp PPTase inh 27.4% and HP1b binding inh 26.0%.
CCNC(=O)[C@H]1O[C@@H](n2cnc3c(N)ncnc32)[C@H](O)[C@H]1O was read as G9a inh 51.4%[12.7 µM].
Screening N#Cc1c(/N=C/C2C(=O)NC(=S)NC2=O)sc2c1CCCC2 returned BAZ2B block inconclusive, L3MBTL1 inh -6.6%, G9a inh 28.2µM*, JMJD2A Tudor -34.3%, Sfp PPTase inh 22.4µM* and HP1b binding inh 6.0%.
For N#C/C(=C(/O)c1ccc(S(=O)(=O)N(CCCl)CCCl)cc1)c1nc2ccccc2[nH]1 the results were BAZ2B block -11.2%, G9a inh 23.1%[12.7 µM], JMJD2A Tudor -16.5%, Sfp PPTase inh 27.3% and HP1b binding inh 58.3%.
Screening CC/C=C\C/C=C\C/C=C\C/C=C\C/C=C\CCCC(=O)NC(C)C(=O)O (stereo unspecified) returned Sfp PPTase inh -11.2%.
`CNCCc1nc(N)n[nH]1` gave BAZ2B block inconclusive, G9a inh 56.2µM*, JMJD2A Tudor -8.4%, Sfp PPTase inh -9.1% and HP1b binding inh 14.9%.
For CSCC[C@H](NC(=O)[C@H](CC(C)C)NC(=O)[C@@H](Cc1cnc[nH]1)NC(=O)[C@H](Cc1ccccc1)NC(=O)[C@@H](Cc1ccccc1)NC(=O)[C@@H](N)Cc1ccc(O)cc1)C(N)=O the results were Sfp PPTase inh 10.0%.
For CC(C)(O)[C@H]1O[C@H]2CC[C@@]3(C)[C@@](O)(CC[C@H]4Cc5c([nH]c6ccccc56)[C@@]43C)C2=CC1=O the results were BAZ2B block inconclusive, L3MBTL1 inh -22.0%, G9a inh 31.6µM*, JMJD2A Tudor inconclusive, Sfp PPTase inh 10.9% and HP1b binding inh -13.7%.
CC(CO)NC(=O)C1C=C2c3cccc4[nH]cc(c34)CC2N(C)C1 (stereo unspecified) was read as G9a inh 15.8µM* and Sfp PPTase inh 17.2%.
`O=C(N/N=C/c1c(O)n(CCc2ccccc2)c(=O)[nH]c1=O)c1ccccc1` gave BAZ2B block 79.4µM*, L3MBTL1 inh -1.1%, JMJD2A Tudor -35.1%, Sfp PPTase inh 8.8% and HP1b binding inh 39.5%.
Screening CC(c1nc2ccccc2c(=O)[nH]1)N(C)CCOc1ccc(Cl)cc1 (stereo unspecified) returned BAZ2B block -13.6%, L3MBTL1 inh -6.3%, G9a inh 33.8%, JMJD2A Tudor -14.6%, Sfp PPTase inh 11.6% and HP1b binding inh 43.3%.
For C=CCN1C(=O)/C(=C/c2ccc(Br)s2)C(=O)NC1=S the results were BAZ2B block 56.2µM*, L3MBTL1 inh -9.6%, G9a inh 3.16µM*, JMJD2A Tudor 44.7µM*, Sfp PPTase inh 39.8µM* and HP1b binding inh -13.4%.
`Cn1cc(C=C2C(=O)NC(=O)NC2=O)c2ccccc21` gave BAZ2B block -8.1%, G9a inh -24.4%, JMJD2A Tudor inconclusive, Sfp PPTase inh -28.0% and HP1b binding inh 27.7%.
`CCN1CCN(Cc2ccc(C)cc2C)CC1` gave BAZ2B block inconclusive, L3MBTL1 inh -3.7%, G9a inh 56.2µM*, JMJD2A Tudor -16.9%, Sfp PPTase inh 7.6% and HP1b binding inh 55.6%.
